Data taken from PubChem BioAssay (EPA / NIEHS).
Several values for one entry are separate records, joined by “and”; a condition that tells them apart may be missing. Equal entries are not always repeated. Results filed as inconclusive are left out. The source holds several records for some structures; these can differ, active in one and inactive in another. Activity calls are given as the source filed them. The calls were made as follows, unless noted: active = hit-call score of the fitted dose curve at least 0.9, where 1 is the maximum; inactive = score below 0.9.

Legend:
[1] = IUF_NPC2b_neuronal_migration_120hr: Leibniz Research Institute for Environmental Medicine (IUF) 120-hour Neural Progenitor Cell Migration Assay for Neuron Migration (NPC2b) (AID 2284300)
Protocol: IUF_NPC2-5 is a cell-based, multiplexed assay that uses hNPC, a human primary neural progenitor cells, with measurements taken at 72 or 120 hours after chemical dosing in a 96-well plate. Human neural progenitor cells (hNPC) are generated from human fetal brain cortex at gestational week (GW) 16-19. In the neural progenitor cell migration and differentiation assay (NPC2-5), hNPCs grown as spheres are plated on an extracellular matrix and migrate and differentiate out of the sphere core. The processes radial glia migration, neuronal and oligodendrocyte migration as well as neuronal differentiation, neuronal morphology and oligodendrocyte differentiation are studied using automated phase contrast imaging and automated fluorescence imaging in combination with high content image analysis. In parallel, the cell viability is assessed using an alamar blue viability assay and the cytotoxicity using a lactate dehydrogenase dependent membrane integrity assay.IUF_NPC2b_neuronal_migration_120hr is one of 12 assay components measured from the IUF_NPC2-5 assay. Neuronal migration distance at 120 hr is the mean distance of all neurons from the edge of the sphere core to each individual neuron (see IUF_NPC3_neuronal_differentiation_120hr). Neuronal migration is normalized to radial glia migration distance at 120 hr.Data from the IUF_NPC2b_neuronal_migration_120hr component was analyzed at the endpoint IUF_NPC2b_neuronal_migration_120hr in the positive analysis fitting direction relative to DMSO as the negative control and baseline of activity. Using a type of migration reporter, gain or loss-of-signal activity can be used to understand developmental effects.
(§1) Culture protocol: After the cell expansion period the cells are cultured for up to four weeks in which they are passaged every week as described in 3.6. Between one to three days after passaging spheres at a size of 0.3 mm are picked for the test method. […] Therefore, half of the test condition solution (e.g. solvent control or compound dilution) is replaced by freshly prepared test condition solution.Test Method: Migration distance and cytotoxicity is determined after 72 hours based on brightfield images of each well. […] On the ICC images, migration after 120 hours, neuronal and oligodendrocyte number, neuronal morphology and neuron/oligodendrocyte specific migration is assessed. immunocytochemical staining (ICC) generates an image for each sphere. The plates are scanned using an automated high content imaging device and all nuclei and their positions are determined automatically based on their intensity and size. […]

[2] = IUF_NPC3_neuronal_differentiation_120hr: Leibniz Research Institute for Environmental Medicine (IUF) 120-hour Neuronal Differentiation Assay (NPC3) (AID 2284301)
How it was run: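 Neuronal differentiation of primary human neural progenitors measured by high-content imaging: percent TUBB3+ of Hoechst+ nuclei within migrated area at 120 h, seven-point serial dilution plus solvent control, gain or loss relative to DMSO.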

[3] = IUF_NPC4_neurite_length_120hr: Leibniz Research Institute for Environmental Medicine (IUF) 120-hour Neuronal Morphology Assay for Neurite Length (NPC4) (AID 2284302)
How it was run: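 Neurons from differentiating human fetal neural progenitor spheres are scored for average neurite length after five days of compound exposure. Fitting uses DMSO as negative control.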

[4] = IUF_NPC5_oligodendrocyte_differentiation_120hr: Leibniz Research Institute for Environmental Medicine (IUF) 120-hour Oligodendrocyte Differentiation Assay (NPC5) (AID 2284304; active = hit-call score of the fitted dose curve at least 0.9, where 1 is the maximum;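 also: share of O4-positive cells among Hoechst nuclei found by CNN image analysis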)
Protocol: IUF_NPC2-5 is a cell-based, multiplexed assay that uses hNPC, a human primary neural progenitor cells, with measurements taken at 72 or 120 hours after chemical dosing in a 96-well plate. Human neural progenitor cells (hNPC) are generated from human fetal brain cortex at gestational week (GW) 16-19. In the neural progenitor cell migration and differentiation assay (NPC2-5), hNPCs grown as spheres are plated on an extracellular matrix and migrate and differentiate out of the sphere core. The processes radial glia migration, neuronal and oligodendrocyte migration as well as neuronal differentiation, neuronal morphology and oligodendrocyte differentiation are studied using automated phase contrast imaging and automated fluorescence imaging in combination with high content image analysis. In parallel, the cell viability is assessed using an alamar blue viability assay and the cytotoxicity using a lactate dehydrogenase dependent membrane integrity assay.IUF_NPC5_oligodendrocyte_differentiation_120hr is one of 12 assay components measured from the IUF_NPC2-5 assay. Oligodendrocyte differentiation at 120 hr is determined as the number of all O4-positive cells in percent of the number of Hoechst-positive nuclei in the total neurosphere migration area (see IUF_NPC2a_ glia_migration_120hr) after 120 hr of migration/differentiation. Oligodendrocytes are automatically identified using a convolutional neural network (CNN) that was trained using manually annotated images of differentiated oligodendrocytes.Data from the IUF_NPC5_oligodendrocyte_differentiation_120hr component was analyzed at the endpoint IUF_NPC5_oligodendrocyte_differentiation_120hr in the positive analysis fitting direction relative to DMSO as the negative control and baseline of activity. Using a type of differentiation reporter, loss-of-signal activity can be used to understand developmental effects.
as §1, with “sphere.” for “sphere. The plates are scanned using an automated high content imaging device and all nuclei and their positions are determined automatically based on their intensity and size.”

[5] = IUF_NPC4_neurite_area_120hr: Leibniz Research Institute for Environmental Medicine (IUF) 120-hour Neuronal Morphology Assay for Neurite Area (NPC4) (AID 2284305; active = hit-call score of the fitted dose curve at least 0.9, where 1 is the maximum)
How it was run: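 Endpoint at 120 h: automated imaging of TUBB3/Hoechst-stained differentiating human neural progenitor spheres, neurite area per neuron from skeletonization. DMSO solvent control, not above 0.1%, set the baseline; medium was half-replaced on day 3.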

[6] = IUF_NPC2-5_cytotoxicity_72hr: Cytotoxicity Assessment at 72 hours in the Leibniz Research Institute for Environmental Medicine (IUF) Neural Progenitor Cell Migration and Differentiation Assay for Cytotoxicity (NPC2-5) (AID 2284306; active = hit-call score of the fitted dose curve at least 0.9, where 1 is the maximum;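 also: LDH release into supernatant measured by resorufin fluorescence marking membrane damage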)
How it was run: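 Primary human neural progenitor spheres migrate and differentiate on laminin. Compound is present from the start of differentiation, with DMSO kept at or below 0.1%. At 72 h, supernatant LDH is quantified fluorometrically, with values fitted in the positive direction.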

[7] = IUF_NPC2-5_cytotoxicity_120hr: Cytotoxicity Assessment at 120 hours in the Leibniz Research Institute for Environmental Medicine (IUF) Neural Progenitor Cell Migration and Differentiation Assay (NPC2-5) (AID 2284307; active = hit-call score of the fitted dose curve at least 0.9, where 1 is the maximum;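 also: LDH released into supernatant as membrane damage marker via resorufin fluorescence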)
How it was run: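 Membrane-integrity loss is quantified by LDH in supernatant after five days of exposure of migrating, differentiating human fetal NPC spheres; seven serially diluted concentrations are tested with DMSO kept at or below 0.1%.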

[8] = IUF_NPC2-5_cell_number_120hr: Cell Number Assessment at 120 hours in the Leibniz Research Institute for Environmental Medicine (IUF) Neural Progenitor Cell Migration and Differentiation Assay (NPC2-5) (AID 2284308);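 also: count of Hoechst-stained nuclei in migration zone around plated human neural progenitor spheres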
How it was run: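 Seven-point serial dilutions plus solvent control were applied to plated 0.3 mm hNPC spheres at differentiation start, with medium half-replaced at day 3. Nuclei positive for Hoechst in the migration zone were enumerated at 120 h.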

[9] = VALA_TUBHUV_Agonist_CellCount: Viability Assessment in the VALA Sciences human Umbilical Vein Endothelial Tubule Formation (TUBHUV) Agonism Assay (AID 2284309; active = hit-call score of the fitted dose curve at least 0.9, where 1 is the maximum)
How it was run: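 Viability endpoint by fluorescent imaging of fixed nuclear/CD31-stained HUVEC–HDF co-cultures. Readout is cell count, fitted upward against 0.1% DMSO. Compound exposure was 72 h in 10 ng/ml VEGF, after 3-day co-culture priming.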

[10] = read-out: CD69, CD69 (gene 969); assay: BSK_LPS_CD69: BioMAP Diversity Plus: LPS Assay for CD69 Biomarker Activity (AID 2284303); conditions: primary human HUVEC with PBMC
How it was run: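 CD69 surface levels were read by ELISA after 24 h chemical treatment of an LPS-stimulated HUVEC plus PBMC co-culture; positive-direction fit against DMSO vehicle.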

O=C(CCCN1CCC(O)(c2ccc(Cl)cc2)CC1)c1ccc(F)cc1
outcome [1]: inactive | outcome [2]: inactive | outcome [3]: inactive | AC50 [4]: 3350 nM (active) | outcome [5]: inactive | outcome [6]: inactive | AC50 [7]: 1980 nM (active) | outcome [8]: inactive | outcome [9]: inactive

O=C(O)CCC(F)(F)C(F)(F)C(F)(F)C(F)(F)C(F)(F)C(F)(F)F
outcome [10]: inactive

O=P(O)(O)CCC(F)(F)C(F)(F)C(F)(F)C(F)(F)C(F)(F)C(F)(F)C(F)(F)C(F)(F)F
outcome [10]: inactive

O=P(O)(O)CCC(F)(F)C(F)(F)C(F)(F)C(F)(F)C(F)(F)C(F)(F)F
outcome [10]: inactive

O=C(O)CCC(F)(F)C(F)(F)C(F)(F)C(F)(F)C(F)(F)F
AC50 [10]: 5.95 µM (active) | outcome [10]: inactive

OCC(F)(F)C(F)(F)C(F)(F)C(F)(F)C(F)(F)C(F)(F)C(F)(F)C(F)(F)C(F)(F)C(F)(F)C(F)(F)F
outcome [10]: inactive

CN(CCO)S(=O)(=O)C(F)(F)C(F)(F)C(F)(F)C(F)(F)C(F)(F)C(F)(F)C(F)(F)C(F)(F)F
outcome [10]: inactive

CC(C)c1c(C(=O)Nc2ccccc2)c(-c2ccccc2)c(-c2ccc(F)cc2)n1CC[C@@H](O)C[C@@H](O)CC(=O)O
outcome [1]: inactive | outcome [2]: inactive | outcome [3]: inactive | outcome [4]: inactive | outcome [5]: inactive | AC50 [6]: 2540 nM (active) | AC50 [7]: 1750 nM (active) | outcome [8]: inactive

O=C(O)C(F)(F)OC(F)(F)C(F)(F)OC(F)(F)C(F)(F)OC(F)(F)C(F)(F)C(F)(F)C(F)(F)F
AC50 [10]: 39.9 µM (active) and 41.2 µM (active)

O=C(CC(=O)C(F)(F)C(F)(F)C(F)(F)F)c1cccs1
outcome [10]: inactive

C=CC(=O)OCCC(F)(F)C(F)(F)C(F)(F)C(F)(F)C(F)(F)C(F)(F)C(F)(F)C(F)(F)F
outcome [10]: inactive
